Test results reported in PubChem BioAssay (NCATS).
Inconclusive results are not listed. Unmarked numbers belong to inactive results. Active and inactive are the calls of the source. The call rests on the fitted dose curve; in most records, active means well fitted curve in the direction sought with a large enough effect; inconclusive means small, poorly fitted or top-dose-only effect, or another doubt; inactive means no such curve, though single readings can be large; an effect the other way counts as inactive or inconclusive.

Assays:
SKOV3 = experiment: Primary qHTS to identify gynecologic anti-cancer compounds using libraries of approved drugs and bioactive compounds (AID 1345084); settings: Gynecologic cancer cell panel viability, ATPlite luminescence, 48 h; series mostly up to 57.5 µM; further: nearly all actives have a fitted effect of over 55% in size
Summary of the method: (§1)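 Cell viability after 48 h drug treatment, ATPlite luminescence readout; five doses.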

Tov-21-G = experiment: as above; settings: Gynecologic cancer cell panel viability, ATPlite luminescence, 48 h; series mostly up to 57.5 µM
Summary of the method: as §1

Tov112D = experiment: as above; settings: Gynecologic cancer cell panel viability, ATPlite luminescence, 48 h; series mostly up to 57.5 µM
Summary of the method: as §1

[1] = Drug repurposing screens with cells derived from glioblastoma tumor samples (AID 1345199); settings: GBM patient neurospheres viability, ATP luminescence, 48 h; further: nearly all actives have a fitted effect of over 40% in size; further: potency means the concentration at half of the fitted maximal effect
Summary of the method: (§2)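 Primary testing used CD133+ neurospheres from four GBM patients, seven concentrations, 48 h exposure and ATP-based viability; confirmation added three slower-growing patient lines.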

astro = experiment: as above; settings: viability, ATP luminescence, 48 h; series mostly up to 45.9 µM
Summary of the method: as §2

[2] = at 45.9 µM (top of the series), tumour line B
[3] = at 45.9 µM (top of the series), tumour line D
[4] = at 46 µM (top of the series), tumour line A
[5] = at 46.1 µM (top of the series), tumour line C
[6] = at 20 µM (top of the series), tumour line C
[7] = at 21.2 µM (top of the series), tumour line B
[8] = at 21.2 µM (top of the series), tumour line D
On the % scale 0 is the no-effect control and ±100 the full control effect.

Structure (SMILES): N=C(N)N1CCc2ccccc2C1
- activity change, negative = cytotoxicity (SKOV3): -11.6% [at 6.55 µM]
- activity change, negative = cytotoxicity (Tov-21-G): -1.06% [at 6.55 µM]
- activity change, negative = cytotoxicity (Tov112D): -0.978% [at 6.55 µM]
- activity, negative = cell killing [1, 2]: -7.25%
- activity, negative = cell killing [1, 3]: 0.46%
- activity, negative = cell killing [1, 4]: -7.22%
- activity, negative = cell killing [1, 5]: -18.5%
- Potency (astro): inactive

Structure (SMILES): CCOCCn1c(N2CCCN(C)CC2)nc2ccccc21
- Potency (SKOV3): inactive
- Potency (Tov-21-G): inactive
- Potency (Tov112D): inactive
- activity, negative = cell killing [1, 2]: -14.8%
- activity, negative = cell killing [1, 3]: -9.28%
- activity, negative = cell killing [1, 5]: -16%
- Potency ([1]; tumour line A): 17.8 µM (active)
- Potency (astro): inactive

Structure (SMILES): NS(=O)(=O)c1cc2c(cc1Cl)NC(CC1CCCC1)NS2(=O)=O (configuration not stated)
- Potency (SKOV3): inactive
- Potency (Tov-21-G): inactive
- Potency (Tov112D): inactive
- activity, negative = cell killing [1, 6]: -10.8%
- activity, negative = cell killing [1, 7]: -9.27%
- activity, negative = cell killing [1, 8]: -11%
- activity, negative = cell killing ([1]; at 21.3 µM (top of the series), tumour line A): -13.5%
- Potency (astro): inactive

Structure (SMILES): CC(=O)Nc1ccc(OC(=O)c2ccccc2OC(C)=O)cc1
- Potency (SKOV3): inactive
- Potency (Tov-21-G): inactive
- Potency (Tov112D): inactive
- activity, negative = cell killing [1, 2]: -12.4%
- activity, negative = cell killing [1, 3]: -13.4%
- activity, negative = cell killing [1, 4]: -15.3%
- activity, negative = cell killing [1, 5]: -16.9%
- Potency (astro): inactive

Structure (SMILES): CC(=O)OCC1=C(C(=O)O)N2C(=O)[C@@H](NC(=O)CSc3ccncc3)[C@H]2SC1
- Potency (SKOV3): inactive
- Potency (Tov-21-G): inactive
- Potency (Tov112D): inactive
- activity, negative = cell killing [1, 2]: -6.44%
- activity, negative = cell killing [1, 3]: -23.6%
- activity, negative = cell killing [1, 4]: -34.9%
- activity, negative = cell killing [1, 5]: -18.9%
- Potency (astro): inactive

Structure (SMILES): C[C@@H](O)[C@H]1C(=O)N2C(C(=O)O)=C(S[C@@H]3CN[C@H](CNS(N)(=O)=O)C3)[C@H](C)[C@H]12
- Potency (SKOV3): inactive
- Potency (Tov-21-G): inactive
- Potency (Tov112D): inactive
- activity, negative = cell killing [1, 2]: -1.99%
- activity, negative = cell killing [1, 3]: 1.38%
- activity, negative = cell killing [1, 4]: -14.9%
- activity, negative = cell killing [1, 5]: -16.7%
- Potency (astro): inactive

Structure (SMILES): N#CCC(=O)NN
- Potency (SKOV3): inactive
- Potency (Tov-21-G): inactive
- Potency (Tov112D): inactive
- activity, negative = cell killing [1, 2]: -9.6%
- activity, negative = cell killing [1, 3]: -5.43%
- activity, negative = cell killing [1, 4]: -40.8%
- activity, negative = cell killing [1, 5]: -7.01%
- Potency (astro): inactive

Structure (SMILES): CC[C@H](c1ccc(O)cc1)[C@@H](CC)c1ccc(O)cc1
- Potency (SKOV3): inactive
- Potency (Tov-21-G): inactive
- Potency (Tov112D): inactive
- activity, negative = cell killing [1, 6]: -16.2%
- activity, negative = cell killing [1, 7]: 5.51%
- activity, negative = cell killing [1, 8]: -30%
- Potency ([1]; tumour line A): 14.1 µM (active)

Structure (SMILES): CN(CCCN1c2ccccc2CCc2ccccc21)CC(=O)c1ccc(Cl)cc1
- Potency (SKOV3): inactive
- Potency (Tov-21-G): inactive
- Potency (Tov112D): inactive

Structure (SMILES): CC(=O)Nc1ccc(S(=O)(=O)Nc2ccc([N+](=O)[O-])cc2)cc1
- Potency (SKOV3): inactive
- Potency (Tov-21-G): inactive
- Potency (Tov112D): inactive
- activity, negative = cell killing [1, 2]: -8.95%
- activity, negative = cell killing [1, 3]: -28.3%
- activity, negative = cell killing [1, 5]: 10.9%

Structure (SMILES): COc1ccc(CCN(C)CCCN2CCc3cc(OC)c(OC)cc3CC2=O)cc1OC
- Potency (SKOV3): inactive
- Potency (Tov-21-G): inactive
- Potency (Tov112D): inactive
- activity, negative = cell killing [1, 2]: -2.1%
- activity, negative = cell killing [1, 3]: -12.6%
- activity, negative = cell killing [1, 5]: -18%
- Potency ([1]; tumour line A): 28.2 µM (active)
- Potency (astro): inactive

Structure (SMILES): CCO[C@@H]1O[C@H](C(COCc2ccccc2)OCc2ccccc2)[C@H](OCc2ccccc2)[C@H]1O (some centres not stated)
- Potency (SKOV3): inactive
- Potency (Tov-21-G): inactive
- Potency (Tov112D): inactive
- activity, negative = cell killing [1, 6]: -1.34%
- activity, negative = cell killing [1, 7]: -8.94%
- activity, negative = cell killing [1, 8]: -23.7%
- Potency ([1]; tumour line A): 14.1 µM (active)
- Potency (astro): inactive

Structure (SMILES): NCCNC(=O)c1ccc(Cl)cn1
- Potency (SKOV3): inactive
- Potency (Tov-21-G): inactive
- Potency (Tov112D): inactive
- activity, negative = cell killing [1, 2]: -0.687%
- activity, negative = cell killing [1, 3]: -7.85%
- activity, negative = cell killing [1, 4]: -29.4%
- activity, negative = cell killing [1, 5]: -12.2%
- Potency (astro): inactive

Structure (SMILES): O=C(O)P(=O)(O)O
- Potency (SKOV3): inactive
- Potency (Tov-21-G): inactive
- Potency (Tov112D): inactive
- activity, negative = cell killing [1, 2]: -0.165%
- activity, negative = cell killing [1, 3]: -25%
- activity, negative = cell killing [1, 4]: -23.7%
- activity, negative = cell killing [1, 5]: 21.2%
- Potency (astro): inactive

Structure (SMILES): CC(=O)Nc1ccc(CC(=O)O)cc1
- Potency (SKOV3): inactive
- Potency (Tov-21-G): inactive
- Potency (Tov112D): inactive
- activity, negative = cell killing [1, 2]: 0.59%
- activity, negative = cell killing [1, 3]: -5.02%
- activity, negative = cell killing [1, 4]: -20.1%
- activity, negative = cell killing [1, 5]: 3.56%
- Potency (astro): inactive

Structure (SMILES): CC1CCc2c(N3CCC(O)CC3)c(F)cc3c(=O)c(C(=O)O)cn1c23 (configuration not stated)
- Potency (SKOV3): inactive
- Potency (Tov-21-G): inactive
- Potency (Tov112D): inactive
- activity, negative = cell killing [1, 2]: 9.87%
- activity, negative = cell killing [1, 3]: -25.4%
- activity, negative = cell killing [1, 4]: -14.1%
- activity, negative = cell killing [1, 5]: -16%
- Potency (astro): inactive

Structure (SMILES): CC(=O)Oc1ccc(C)cc1
- Potency (SKOV3): inactive
- Potency (Tov-21-G): inactive
- Potency (Tov112D): inactive
- activity, negative = cell killing [1, 2]: -11.7%
- activity, negative = cell killing [1, 3]: -7.35%
- activity, negative = cell killing [1, 4]: -28.8%
- activity, negative = cell killing [1, 5]: -10.6%
- Potency (astro): inactive

Structure (SMILES): OCCOCCN1CCN(C2=Nc3ccccc3Sc3ccccc32)CC1
- Potency (SKOV3): inactive
- Potency (Tov-21-G): inactive
- Potency (Tov112D): inactive
- activity, negative = cell killing [1, 2]: -22.8%
- activity, negative = cell killing [1, 3]: -20.3%
- activity, negative = cell killing [1, 5]: 1.64%
- Potency ([1]; tumour line A): 11.2 µM (active)
- Potency (astro): inactive

Structure (SMILES): CN1CCN(c2cc3c(cc2F)c(=O)c(C(=O)O)cn3-c2ccc(F)cc2)CC1
- Potency (SKOV3): inactive
- Potency (Tov-21-G): inactive
- Potency (Tov112D): inactive
- activity, negative = cell killing [1, 2]: -7.1%
- activity, negative = cell killing [1, 3]: -1.79%
- activity, negative = cell killing [1, 4]: -26.7%
- activity, negative = cell killing [1, 5]: 5.61%
- Potency (astro): inactive

Structure (SMILES): CC(C)[C@@H]1CC[C@@H](C)CC1=O
- Potency (SKOV3): inactive
- Potency (Tov-21-G): inactive
- Potency (Tov112D): inactive
- activity, negative = cell killing [1, 2]: -6.28%
- activity, negative = cell killing [1, 3]: -8.45%
- activity, negative = cell killing [1, 4]: -24.9%
- activity, negative = cell killing [1, 5]: -8.42%
- Potency (astro): inactive
